Measured values published in PubChem BioAssay (NCI).
The panel holds about 83,000 compounds, 20% with a hit somewhere; the sample as a whole holds those more often.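 Assay: single dose, 48 h. Readout: percent growth (0 = no net growth; negative = cell death). Active: <10.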 Unmarked numbers belong to inactive results. The source made the active and inactive calls.

How the values were obtained:
Experiment in all cases: NCI-60 one-dose screen, 48 h (100 = growth as untreated, 0 = no growth, -100 = all killed)
Conditions in all cases: 10 µM unless noted
T-47D breast = system: T-47D breast
BT-549 breast = system: BT-549 breast
MDA-MB-435 melanoma = system: MDA-MB-435 melanoma
SW-620 colon = system: SW-620 colon
MCF7 breast = system: MCF7 breast
HCT-116 colon = system: HCT-116 colon
HCC-2998 colon = system: HCC-2998 colon
KM12 colon = system: KM12 colon

CCCCCCCCCCCCCCCCSC(=NCC)NCC
growth (T-47D breast): 8.09% (active) | growth (BT-549 breast): 64.4% | growth (MDA-MB-435 melanoma): -89.7% (active) | growth (SW-620 colon): -71.7% (active) | growth (MCF7 breast): -66.3% (active) | growth (HCT-116 colon): -94.3% (active) | growth (HCC-2998 colon): -64.9% (active)

Clc1ccc(Cc2nc3ccccc3s2)cc1
growth (T-47D breast): 79.6% | growth (BT-549 breast): 86.7% | growth (MDA-MB-435 melanoma): 92.5% | growth (SW-620 colon): 101% | growth (MCF7 breast): 77.4% | growth (HCT-116 colon): 97.8% | growth (HCC-2998 colon): 103%

COc1c(C)c2c(c(O)c1C/C=C(\C)CCC(=O)O)C(=O)OC2
growth (T-47D breast): 44.7% | growth (BT-549 breast): 35.4% | growth (MDA-MB-435 melanoma): 30.1% | growth (SW-620 colon): 21.7% | growth (MCF7 breast): 23.9% | growth (HCT-116 colon): 13.3% | growth (HCC-2998 colon): 33.3%

CCOc1cc(F)c([N+](=O)[O-])cc1[N+](=O)[O-]
growth (T-47D breast): 24.5% | growth (BT-549 breast): 87.3% | growth (MDA-MB-435 melanoma): 37.2% | growth (SW-620 colon): 19.8% | growth (MCF7 breast): 15.9% | growth (HCT-116 colon): 9.26% (active) | growth (HCC-2998 colon): 98.7% | growth (KM12 colon): -44.7% (active)

O=C(NOC(=O)c1ccccc1)c1ccccc1
growth (T-47D breast): 101% | growth (BT-549 breast): 107% | growth (MDA-MB-435 melanoma): 96.4% | growth (SW-620 colon): 93.8% | growth (MCF7 breast): 107% | growth (HCT-116 colon): 95.7% | growth (HCC-2998 colon): 112%

O=S(=O)(O)c1cnccn1
growth (T-47D breast): 78.6% | growth (BT-549 breast): 95.3% | growth (MDA-MB-435 melanoma): 105% | growth (SW-620 colon): 112% | growth (MCF7 breast): 98% | growth (HCT-116 colon): 86.5% | growth (HCC-2998 colon): 102%

O=C(Nc1cccc(C(F)(F)F)c1)Oc1ccc(Cl)c2cccnc12
growth (T-47D breast): 22% | growth (BT-549 breast): 37.5% | growth (MDA-MB-435 melanoma): 28% | growth (SW-620 colon): 12.8% | growth (MCF7 breast): 61.1% | growth (HCT-116 colon): 0.974% (active) | growth (HCC-2998 colon): 92.7% | growth (KM12 colon): 25.4%

CN=C(N)N/N=C(\c1ccccc1)c1ccc(Br)cc1
growth (T-47D breast): 39.3% | growth (BT-549 breast): 21.5% | growth (MDA-MB-435 melanoma): -60.8% (active) | growth (SW-620 colon): 29.4% | growth (MCF7 breast): 4.81% (active) | growth (HCT-116 colon): 8.58% (active) | growth (HCC-2998 colon): -61.1% (active)

Clc1ccc(-n2ncc3c(NCCCN4CCOCC4)ncnc32)cc1
growth (T-47D breast): 85.3% | growth (BT-549 breast): 101% | growth (MDA-MB-435 melanoma): 98.9% | growth (SW-620 colon): 104% | growth (MCF7 breast): 89.9% | growth (HCT-116 colon): 94.9% | growth (HCC-2998 colon): 105%

CN=C(N)N/N=C(\C)c1ccc2c(c1)Cc1ccccc1-2
growth (T-47D breast): -65.4% (active) | growth (BT-549 breast): -6.1% (active) | growth (MDA-MB-435 melanoma): -73.1% (active) | growth (SW-620 colon): -88.9% (active) | growth (MCF7 breast): -99.3% (active) | growth (HCT-116 colon): -100% (active) | growth (HCC-2998 colon): -98.5% (active) | growth (KM12 colon): -79% (active)

OC(c1cc(C23CC4CC(CC(C4)C2)C3)nc2c(Cl)cc(Cl)cc12)C1CCCCN1 (configuration not stated)
growth (T-47D breast): -74.3% (active) | growth (BT-549 breast): 37.7% | growth (MDA-MB-435 melanoma): -66.1% (active) | growth (SW-620 colon): -68.1% (active) | growth (MCF7 breast): -80.7% (active) | growth (HCT-116 colon): -84% (active) | growth (HCC-2998 colon): -71.7% (active)

CC(C)c1ccc(C(=O)OC2CCCC2)cc1
growth (T-47D breast): 91.2% | growth (BT-549 breast): 97.5% | growth (MDA-MB-435 melanoma): 101% | growth (SW-620 colon): 99.7% | growth (MCF7 breast): 95.7% | growth (HCT-116 colon): 92.3% | growth (HCC-2998 colon): 99% | growth (KM12 colon): 99.9%

CCOc1ccc2c(c1)/C(=C\C=C\C1CC(C)C3CC(OCC)CCC3N1CC)CC(C)N2CC (configuration not stated)
growth (T-47D breast): 9.32% (active) | growth (BT-549 breast): 0.574% (active) | growth (MDA-MB-435 melanoma): -20.6% (active) | growth (SW-620 colon): 17.1% | growth (MCF7 breast): 3.06% (active) | growth (HCT-116 colon): 10.7% | growth (HCC-2998 colon): 28.5%

N=C(N)Sc1cccc[n+]1[O-]
growth (T-47D breast): 63.1% | growth (BT-549 breast): 80.3% | growth (MDA-MB-435 melanoma): 62.9% | growth (SW-620 colon): 46.9% | growth (MCF7 breast): 14.6% | growth (HCT-116 colon): 9.31% (active) | growth (HCC-2998 colon): 74.7% | growth (KM12 colon): 55.1%

C1=C(c2ccccc2)c2ccccc2C1
growth (T-47D breast): 92.7% | growth (BT-549 breast): 99.1% | growth (MDA-MB-435 melanoma): 93.1% | growth (SW-620 colon): 97.8% | growth (MCF7 breast): 109% | growth (HCT-116 colon): 95.8% | growth (HCC-2998 colon): 91% | growth (KM12 colon): 96.3%

CN(C)c1ccc(C(C#N)(c2ccccc2)c2ccc(N(C)C)cc2)cc1
growth (T-47D breast): 41.8% | growth (BT-549 breast): 72.9% | growth (MDA-MB-435 melanoma): 84.2% | growth (SW-620 colon): 43.3% | growth (MCF7 breast): 39.9% | growth (HCT-116 colon): 30.8% | growth (HCC-2998 colon): 51.2%

Cc1cc(C)c([I+]c2c(C)cc(C)cc2C)c(C)c1
growth (T-47D breast): 0.613% (active) | growth (BT-549 breast): -86.4% (active) | growth (MDA-MB-435 melanoma): -81.2% (active) | growth (SW-620 colon): -40.1% (active) | growth (MCF7 breast): -53.7% (active) | growth (HCT-116 colon): -87.1% (active) | growth (HCC-2998 colon): -85.5% (active)

CN(C)c1ccc(/C=C/c2ccnc3ccccc23)cc1
growth (T-47D breast): 43.1% | growth (BT-549 breast): 20.2% | growth (MDA-MB-435 melanoma): 2.49% (active) | growth (SW-620 colon): 26.9% | growth (MCF7 breast): 19.9% | growth (HCT-116 colon): 24.8% | growth (HCC-2998 colon): 72.1%
